Experimental data reported in PubChem BioAssay AID2315 (National Center for Advancing Translational Sciences (NCATS), 2010).
The whole screen tested about 290,000 compounds, of which about 27,000 (9.3%) were called active. Cut-off read from the data, not from the text of the source: active = inhibition mostly above about 28% (no sharp cut-off); inactive = mostly below about 43%. Only a selection was taken, and actives are over-represented in it overall.

Assay: A qHTS for Small Molecule Inhibitors of Shiga Toxin; note: 0% is about no effect
Settings: Vero cells, Shiga toxin protein synthesis inhibition reporter; at 38.7 µM, stronger effect = higher value

**Q.** For `Cc1ccc(-n2nc3c(=O)n(C(C)C(=O)NCc4ccc5c(c4)OCO5)nc(C)c3c2C)cc1` (stereo not drawn), which inhibition is on record?
**A.** -4.41% (inactive)

**Q.** For `CC(=O)c1ccc(NC(=O)c2cc(-c3cccs3)on2)cc1`, which inhibition is on record?
**A.** 35.3% (inactive)

**Q.** Which inhibition does the source give for `CC(C)=N/N=C1/NC(=O)C(Cc2ccccc2)S1` (stereo not drawn) here?
**A.** -7.41% (inactive)

**Q.** For `O=C(COC(=O)c1cccs1)NCc1cccs1`, which inhibition is on record?
**A.** 40% (active)

**Q.** For `CC(=O)Nc1ccc(S(=O)(=O)Nc2nccc(/C=C/c3ccccc3F)n2)cc1`, which inhibition is on record?
**A.** 21.8% (inactive)

**Q.** With `Cc1ccc(N(C(=O)c2snc(C(N)=O)c2N)C(C(=O)NCC2CCCO2)c2c[nH]c3ccccc23)cc1` (stereo not drawn) as the molecule, how does the inhibition read?
**A.** 23.7% (inactive)

**Q.** For `O=C(N/N=C/c1ccc2c(c1)OCO2)C(=O)N1CCCC1`, which inhibition is on record?
**A.** 76.5% (active)

**Q.** Which inhibition does the source give for `COc1cc2c(C(=O)N(C)c3cc(Cl)ccc3OC)cn(C)c(=O)c2cc1OC` here?
**A.** -4.23% (inactive)

**Q.** With `Cc1ccc(C(=O)NC23CC4CC(CC(C4)C2)C3)c(Cl)c1` as the molecule, how does the inhibition read?
**A.** 6.22% (inactive)

**Q.** With `CC(C)(COC(=O)Nc1ccccc1)COC(=O)Nc1ccccc1` as the molecule, how does the inhibition read?
**A.** 35.2% (inactive)

**Q.** Which inhibition does the source give for `C=CCOC(=O)C(=C)C` here?
**A.** -5.85% (inactive)

**Q.** Which inhibition does the source give for `Cc1ccc(NC(=O)c2cc(-c3ccccc3O)n[nH]2)cc1C` here?
**A.** 40.6% (inactive)

**Q.** Which inhibition does the source give for `C[C@H](NC(=O)C1CCN(S(=O)(=O)c2ccccc2)CC1)C(=O)NCc1ccccc1` here?
**A.** -3.31% (inactive)

**Q.** Which inhibition does the source give for `Nc1ccccc1SC(C[N+](=O)[O-])c1ccccc1` (stereo not drawn) here?
**A.** 77.6% (active)

**Q.** For `Cc1oc2nc(SCC(=O)Nc3ccc(S(N)(=O)=O)cc3)nc(NC(=O)c3ccccc3)c2c1C`, which inhibition is on record?
**A.** -13.4% (inactive)

**Q.** With `CCNC(=O)Nc1ccc(S(=O)(=O)Nc2cnc(C)nc2C)cc1` as the molecule, how does the inhibition read?
**A.** -5.43% (inactive)

**Q.** With `Cc1ccc(NS(=O)(=O)c2ccc3c(c2)n(C)c(=O)c(=O)n3C)c(C)c1` as the molecule, how does the inhibition read?
**A.** -7.48% (inactive)

**Q.** Which inhibition does the source give for `CCOc1ccc(NC(=O)CCCCCN2C(=O)[C@@H]3Cc4ccccc4CN3C2=O)cc1` here?
**A.** 3.39% (inactive)

**Q.** With `Cc1ccc(NC(=S)NC2CCCC2)cc1` as the molecule, how does the inhibition read?
**A.** 85% (active)

**Q.** With `COc1cccc(-n2c(N)cc(=O)nc2SCC(=O)Nc2cc(C)on2)c1` as the molecule, how does the inhibition read?
**A.** 13.4% (inactive)

**Q.** For `CCNS(=O)(=O)c1ccc(NC(=O)Nc2cccc(OC)c2)cc1`, which inhibition is on record?
**A.** -33.1% (inactive)

**Q.** Which inhibition does the source give for `COc1ccc(S(=O)(=O)N2CN(CCc3ccc(OC)c(OC)c3)c3nc4ccccc4nc32)cc1` here?
**A.** -10.2% (inactive)

**Q.** Which inhibition does the source give for `Cn1cccc1/C=N/NC(=O)CNc1cccc2ccccc12` here?
**A.** 6.61% (inactive)

**Q.** Which inhibition does the source give for `COC(=O)C1(C)NC(c2ccccc2OC)C2C(=O)N(c3ccccc3)C(=O)C21` (stereo not drawn) here?
**A.** -11.2% (inactive)

**Q.** For `CCOC(=O)c1cn[nH]c1NC(=S)Nc1ccccc1`, which inhibition is on record?
**A.** 57.1% (active)

**Q.** With `Brc1ccc2nc(N3CCCC3)sc2c1` as the molecule, how does the inhibition read?
**A.** 133% (active)

**Q.** For `O=C(NCCOCc1ccc(Cl)cc1)c1ncn[nH]1`, which inhibition is on record?
**A.** 10.4% (inactive)

**Q.** With `O=C(c1cc(-c2ccccc2O)on1)N1CCCC1` as the molecule, how does the inhibition read?
**A.** 111% (active)

**Q.** With `CC1CC(C)CN(C(=O)CCNC(=O)Cn2cnc3ccccc3c2=O)C1` (stereo not drawn) as the molecule, how does the inhibition read?
**A.** -11.9% (inactive)

**Q.** For `COCCNC(=O)CSc1nc2sccc2c(=O)n1-c1ccccc1`, which inhibition is on record?
**A.** -4.95% (inactive)

**Q.** With `CS(=O)(=O)c1ccc2nc(NC(=O)CN3CCCCCC3)sc2c1` as the molecule, how does the inhibition read?
**A.** 18.3% (inactive)

**Q.** With `COc1ccc(CNC(=O)c2c[nH]c3c(OC)cc(OC)cc3c2=O)cc1` as the molecule, how does the inhibition read?
**A.** -11.7% (inactive)

**Q.** For `NNC(=O)CSc1nnc(-c2ccccc2)n1-c1ccccc1`, which inhibition is on record?
**A.** -7.44% (inactive)

**Q.** For `COc1ccc(OCc2ccc(-c3nc4ccccc4c(=O)n3N)o2)cc1`, which inhibition is on record?
**A.** 129% (active)

**Q.** For `Cc1ccc(CN2CCCOCCS2(=O)=O)cc1`, which inhibition is on record?
**A.** -6.69% (inactive)

**Q.** With `Cc1cc(OC(=O)c2ccc(OC(C)C)cc2)c([N+](=O)[O-])c(=O)[nH]1` as the molecule, how does the inhibition read?
**A.** 13% (inactive)

**Q.** For `COc1ccc(N(CC(=O)NC(C)(C)C)C(=O)c2ccco2)cc1`, which inhibition is on record?
**A.** -10.7% (inactive)

**Q.** With `COc1ccc(NC(=O)c2cn(-c3ccccc3)nc2SC)cc1` as the molecule, how does the inhibition read?
**A.** 43.3% (active)

**Q.** For `COc1ccccc1NC(=O)c1ccc(C)s1`, which inhibition is on record?
**A.** 73.7% (active)

**Q.** Which inhibition does the source give for `CCCCCN(C(=O)CCC(=O)OCC(=O)NCc1ccc(OC)cc1)c1c(N)n(CCCC)c(=O)[nH]c1=O` here?
**A.** -10.9% (inactive)

**Q.** For `COC(=O)c1sccc1NC(=O)c1csc2c1CCCC2`, which inhibition is on record?
**A.** 92.6% (inactive)

**Q.** For `COc1ccccc1-n1cnc2cc(C(=O)NCC3CCCO3)ccc21` (stereo not drawn), which inhibition is on record?
**A.** -4.06% (inactive)

**Q.** For `CCc1ccc(OCC(=O)OC(C)C(=O)NC2CC2)cc1` (stereo not drawn), which inhibition is on record?
**A.** -3.01% (inactive)

**Q.** With `Cc1ccc(CC2CC(=O)N(c3ccc4c(c3)OCCO4)C2=O)cc1` (stereo not drawn) as the molecule, how does the inhibition read?
**A.** 51.2% (inactive)

**Q.** For `COc1cccc(C(C(=O)NC2CCCC2)N(C(=O)c2ccco2)c2cccc(C(C)=O)c2)c1OC` (stereo not drawn), which inhibition is on record?
**A.** -12.2% (inactive)

**Q.** With `COc1ccc(C2/C=C\CN(C(=O)c3ccc(C)cc3)C(Cc3ccccc3)C(=O)N2Cc2ccc(F)cc2)cc1` (stereo not drawn) as the molecule, how does the inhibition read?
**A.** 16.3% (inactive)

**Q.** For `Oc1ccccc1N1CCN(C(=S)NCc2ccccc2)CC1`, which inhibition is on record?
**A.** 76.8% (active)

**Q.** Which inhibition does the source give for `Cc1nn(Cc2ccc(Cl)cc2)c(Cl)c1/C=N/NC(=O)CNc1ccccc1F` here?
**A.** -6.45% (inactive)

**Q.** For `C=C(C)C(=O)O[C@H]1C/C(C)=C\C(=O)/C=C(\C)[C@H](O)[C@@H]2OC(=O)C(=C)[C@@H]21`, which inhibition is on record?
**A.** 60% (active)

**Q.** For `O=C(O)/C=C/c1ccc2c(c1)OCCO2`, which inhibition is on record?
**A.** -2.74% (inactive)

**Q.** Which inhibition does the source give for `Cc1cc(C(=O)COC(=O)CNC(=O)c2ccc(F)cc2)c(C)n1Cc1ccco1` here?
**A.** 109% (active)

**Q.** For `COc1ccc(C(C)NC(=O)C23CC4CC(CC(C4)C2)C3)cc1` (stereo not drawn), which inhibition is on record?
**A.** -10.2% (inactive)

**Q.** Which inhibition does the source give for `Cc1ccc2c(c1)c1ncnc(N3CCc4ccccc4C3)c1n2C` here?
**A.** 61.5% (active)

**Q.** For `COc1ccccc1-c1c(C)nn2c(C)c(C(C)=O)cnc12`, which inhibition is on record?
**A.** 3.88% (inactive)

**Q.** For `CC(Sc1nnc(CNC(=O)c2ccccc2F)n1C)C(=O)Nc1nccs1` (stereo not drawn), which inhibition is on record?
**A.** -6.1% (inactive)

**Q.** Which inhibition does the source give for `O=C1c2ccccc2C(=O)N1CCCc1nc(-c2ccccc2)no1` here?
**A.** 8.99% (inactive)

**Q.** Which inhibition does the source give for `CCOc1ccc(/C=N/Nc2nncc(-c3ccccc3)n2)cc1OC` here?
**A.** 8.48% (inactive)

**Q.** Which inhibition does the source give for `Brc1ccc(-c2n(-c3ccccn3)c3ccccc3[n+]2-c2ccccn2)cc1` here?
**A.** 12.9% (inactive)

**Q.** Which inhibition does the source give for `S=C(Nc1cccc(Cl)c1)Nc1ccc2c(c1)OCCO2` here?
**A.** 61.2% (active)

**Q.** With `C=CCOc1ccc(/C=C2/C(=O)ON=C2C)cc1OCC` as the molecule, how does the inhibition read?
**A.** 17.5% (inactive)

**Q.** Which inhibition does the source give for `O=C(CNC(=O)c1cccs1)N/N=C/c1cccc(Br)c1` here?
**A.** -5.46% (inactive)

**Q.** Which inhibition does the source give for `CC(=O)Nc1c2c(nn1-c1cccc(C)c1)CSC2` here?
**A.** -5.43% (inactive)

**Q.** Which inhibition does the source give for `Cc1cccc(N(C(=O)Cc2cccs2)C(C(=O)NCc2ccco2)c2ccncc2)c1` (stereo not drawn) here?
**A.** 2.84% (inactive)

**Q.** For `CCOc1ccc(N(CC)S(=O)(=O)c2cccc3nsnc23)cc1`, which inhibition is on record?
**A.** -2.2% (inactive)

**Q.** For `CC(=O)c1cc(CN2CCC(n3nccc3NC(=O)c3ccccc3Cl)CC2)cs1`, which inhibition is on record?
**A.** -20.5% (inactive)

**Q.** Which inhibition does the source give for `COCCNC(=O)CN(Cc1ccco1)C(=O)CCC(=O)Nc1nccs1` here?
**A.** -8.05% (inactive)

**Q.** With `O=C(NC1CCCCC1)C1CCC(CNS(=O)(=O)c2ccccc2)CC1` (stereo not drawn) as the molecule, how does the inhibition read?
**A.** 2.14% (inactive)

**Q.** For `Cc1ccc(-n2[nH]c(C)c(/C=N/NC(=O)c3cccc([N+](=O)[O-])c3)c2=O)cc1C`, which inhibition is on record?
**A.** 62.4% (active)
